According to the supplement of paper PMC10849652:
The full data set covers some 8,800 targets. This sample favours those with a hit. About 0.5% of all pairs of compound and target were hits.

Legend:
Test in all cases: log2 fold change, soluble protein after heating vs DMSO (PISA); higher = thermal stabilisation; K562 lysate, 10 uM; active = over 0.2 and 3.5 SD of the protein, either way, in both replicates (recomputed)
erlotinib = compound: C#Cc1cccc(Nc2ncnc3cc(OCCOC)c(OCCOC)cc23)c1 [erlotinib]
In short: (§1)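 Log-two fold change in thermal stability relative to solvent controls is reported from duplicates. For each sample, crude K562 extract from dounce-homogenised pellets in PBS pH 7.4 with 1 mM MgCl2, at 1 mg/mL protein, was treated with 10 μM compound for 30 min. Aliquots heated for 3 min across 48°C-58°C were pooled, brought to 0.5% NP-40 at 4°C and cleared at 21,000xg for 90 min. The supernatant was quantified by TMTpro 16plex LC-MS/MS with channel sums equalised.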

[1] = compound: C/C(=N\NC(=O)C1=CC(=CC=C1)S(=O)(=O)N2CCOCC2)/C3=C(C=CC(=C3)Cl)O
In short: as §1

[2] = compound: C1=CC(=CC=C1C2=NC3=C(N2)C=C(C=C3)C(=O)N)OC4=CC=C(C=C4)Cl
In short: as §1

[3] = compound: C1=CC2=C(C=CC(=C2)/C=C\3/C(=O)NC(=NCC4=CC=CS4)S3)N=C1
In short: as §1

[4] = compound: C1=CC2=NC=CN=C2C=C1/C=C/3\C(=O)NC(=O)S3
In short: as §1

[5] = compound: C1=CC=C(C=C1)C2=NC(=C(N2)C3=CC=NC=C3)C4=CC(=C(C=C4)Cl)O
In short: as §1

[6] = compound: C1=CC=C2C(=C1)C3=NNC4=CC=CC(=C43)C2=O
In short: as §1

[7] = compound: C1CCN(C1)C(=O)NC2=CC=CC(=C2)NC3=NC=C(C(=N3)NCCC4=CN=CN4)Br
In short: as §1

[8] = compound: C1CN(CCC1(CC2=CC=C(C=C2)Cl)N)C3=NC=NC4=C3C=CN4
In short: as §1

IRAK-1-4 Inhibitor I = compound: C1COCCN1CCN2C3=CC=CC=C3N=C2NC(=O)C4=CC(=CC=C4)[N+](=O)[O-] [IRAK-1-4 Inhibitor I]
In short: as §1

Measured: log2 fold change

SYNRG (UniProt Q9UMZ2)
inactive: erlotinib 0.029 | [1] -0.037 | [2] 0.078 | [3] 0.015 | [4] -0.012 | [5] -0.019 | [6] -0.01 | [7] -0.004 | [8] 0.021 | IRAK-1-4 Inhibitor I 0.016

SKA1 (UniProt Q96BD8)
Sequence of UniProt Q96BD8 (Q96BD8 whole entry, looked up): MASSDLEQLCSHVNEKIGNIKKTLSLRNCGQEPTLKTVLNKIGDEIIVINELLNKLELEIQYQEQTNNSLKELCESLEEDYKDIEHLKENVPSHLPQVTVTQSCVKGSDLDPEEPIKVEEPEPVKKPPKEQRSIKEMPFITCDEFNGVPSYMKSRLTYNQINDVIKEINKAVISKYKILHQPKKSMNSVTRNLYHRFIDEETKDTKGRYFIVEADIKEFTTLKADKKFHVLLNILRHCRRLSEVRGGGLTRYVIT
inactive: erlotinib -0.029 | [1] -0.015 | [2] 0.029 | [3] 0.072 | [4] -0.062 | [5] 0.065 | [6] -0.06 | [7] 0.02 | [8] -0.094 | IRAK-1-4 Inhibitor I 0.013

STK25 (UniProt O00506)
Sequence of UniProt O00506 (O00506 whole entry, looked up): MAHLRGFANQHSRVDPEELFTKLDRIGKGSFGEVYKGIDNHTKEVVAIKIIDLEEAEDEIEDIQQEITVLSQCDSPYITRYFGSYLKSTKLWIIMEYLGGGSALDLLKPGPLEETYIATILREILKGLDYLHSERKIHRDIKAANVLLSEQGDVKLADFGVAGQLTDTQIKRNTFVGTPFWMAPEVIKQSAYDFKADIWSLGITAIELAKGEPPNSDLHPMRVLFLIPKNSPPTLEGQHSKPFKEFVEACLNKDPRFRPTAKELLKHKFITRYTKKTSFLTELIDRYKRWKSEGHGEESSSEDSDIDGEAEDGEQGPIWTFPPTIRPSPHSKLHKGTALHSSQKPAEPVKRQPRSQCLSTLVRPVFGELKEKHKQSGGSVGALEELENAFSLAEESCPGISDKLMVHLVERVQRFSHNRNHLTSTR
active: [6] 0.317
inactive: erlotinib 0.037 | [1] -0.04 | [2] -0.038 | [3] 0.021 | [4] 0.012 | [5] 0.031 | [7] 0.052 | [8] -0.022 | IRAK-1-4 Inhibitor I -0.001

SLC25A32 (UniProt Q9H2D1)
inactive: erlotinib 0.035 | [1] 0.02 | [2] -0.062 | [3] 0.011 | [4] -0.013 | [5] -0.027 | [6] 0.056 | [7] 0.018 | [8] -0.002 | IRAK-1-4 Inhibitor I 0.029

SMC6 (UniProt Q96SB8)
Sequence of UniProt Q96SB8 (Q96SB8 whole entry, looked up): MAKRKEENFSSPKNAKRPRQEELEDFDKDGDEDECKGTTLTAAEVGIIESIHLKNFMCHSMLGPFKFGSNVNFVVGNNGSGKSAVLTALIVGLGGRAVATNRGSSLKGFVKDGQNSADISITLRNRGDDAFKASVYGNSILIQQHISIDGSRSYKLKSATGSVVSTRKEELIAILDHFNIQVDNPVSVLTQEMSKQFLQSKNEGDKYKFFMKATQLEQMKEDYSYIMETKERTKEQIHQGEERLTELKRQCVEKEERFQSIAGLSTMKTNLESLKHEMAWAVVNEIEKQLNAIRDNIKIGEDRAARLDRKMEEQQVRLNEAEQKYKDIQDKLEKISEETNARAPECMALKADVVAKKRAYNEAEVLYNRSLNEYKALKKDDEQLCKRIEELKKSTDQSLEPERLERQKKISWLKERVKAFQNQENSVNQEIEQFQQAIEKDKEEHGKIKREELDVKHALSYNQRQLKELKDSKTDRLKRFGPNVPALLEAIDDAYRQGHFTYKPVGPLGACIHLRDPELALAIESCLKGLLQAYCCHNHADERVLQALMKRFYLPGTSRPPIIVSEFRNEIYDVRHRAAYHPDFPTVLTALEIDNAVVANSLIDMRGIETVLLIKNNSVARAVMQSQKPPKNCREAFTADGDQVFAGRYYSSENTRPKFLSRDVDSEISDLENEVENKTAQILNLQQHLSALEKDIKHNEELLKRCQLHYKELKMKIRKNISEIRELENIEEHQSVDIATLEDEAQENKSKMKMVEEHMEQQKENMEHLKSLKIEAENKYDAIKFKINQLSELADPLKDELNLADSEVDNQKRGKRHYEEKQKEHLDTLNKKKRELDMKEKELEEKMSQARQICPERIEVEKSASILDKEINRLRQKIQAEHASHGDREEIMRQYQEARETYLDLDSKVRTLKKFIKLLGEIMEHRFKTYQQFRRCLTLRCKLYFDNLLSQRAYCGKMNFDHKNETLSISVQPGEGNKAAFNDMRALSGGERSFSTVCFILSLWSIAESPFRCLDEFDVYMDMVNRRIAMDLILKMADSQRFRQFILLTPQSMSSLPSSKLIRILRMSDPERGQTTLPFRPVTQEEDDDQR
inactive: erlotinib 0.02 | [1] 0.038 | [2] -0.03 | [3] -0.002 | [4] -0.009 | [5] 0.019 | [6] -0.055 | [7] -0.031 | [8] 0.03 | IRAK-1-4 Inhibitor I 0.01

SLC30A6 isoform 2 (UniProt Q6NXT4)
Sequence of UniProt Q6NXT4 (Q6NXT4 whole entry, looked up): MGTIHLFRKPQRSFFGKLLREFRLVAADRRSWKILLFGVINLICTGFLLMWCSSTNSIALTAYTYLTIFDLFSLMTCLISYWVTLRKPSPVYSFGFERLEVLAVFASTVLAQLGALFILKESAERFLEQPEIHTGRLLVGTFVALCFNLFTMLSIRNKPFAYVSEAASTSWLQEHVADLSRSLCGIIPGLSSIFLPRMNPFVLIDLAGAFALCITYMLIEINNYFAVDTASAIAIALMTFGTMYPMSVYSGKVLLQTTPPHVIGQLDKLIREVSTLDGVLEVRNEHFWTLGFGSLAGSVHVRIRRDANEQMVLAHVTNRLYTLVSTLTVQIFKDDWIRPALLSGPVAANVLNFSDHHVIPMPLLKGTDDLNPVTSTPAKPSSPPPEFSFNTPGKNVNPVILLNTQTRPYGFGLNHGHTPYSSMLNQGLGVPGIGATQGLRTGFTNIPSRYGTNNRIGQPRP
inactive: erlotinib -0.014 | [1] 0.031 | [2] -0.012 | [3] -0.08 | [4] 0.069 | [5] 0.008 | [6] -0.212 | [7] -0.005 | [8] -0.059 | IRAK-1-4 Inhibitor I 0

SLC25A38 (UniProt Q96DW6)
inactive: erlotinib -0.077 | [1] -0.117 | [2] -0.024 | [3] -0.049 | [4] -0.086 | [5] -0.114 | [6] -0.092 | [7] -0.023 | [8] -0.07 | IRAK-1-4 Inhibitor I -0.052

SMG6 (UniProt Q86US8)
Sequence of UniProt Q86US8 (Q86US8 whole entry, looked up): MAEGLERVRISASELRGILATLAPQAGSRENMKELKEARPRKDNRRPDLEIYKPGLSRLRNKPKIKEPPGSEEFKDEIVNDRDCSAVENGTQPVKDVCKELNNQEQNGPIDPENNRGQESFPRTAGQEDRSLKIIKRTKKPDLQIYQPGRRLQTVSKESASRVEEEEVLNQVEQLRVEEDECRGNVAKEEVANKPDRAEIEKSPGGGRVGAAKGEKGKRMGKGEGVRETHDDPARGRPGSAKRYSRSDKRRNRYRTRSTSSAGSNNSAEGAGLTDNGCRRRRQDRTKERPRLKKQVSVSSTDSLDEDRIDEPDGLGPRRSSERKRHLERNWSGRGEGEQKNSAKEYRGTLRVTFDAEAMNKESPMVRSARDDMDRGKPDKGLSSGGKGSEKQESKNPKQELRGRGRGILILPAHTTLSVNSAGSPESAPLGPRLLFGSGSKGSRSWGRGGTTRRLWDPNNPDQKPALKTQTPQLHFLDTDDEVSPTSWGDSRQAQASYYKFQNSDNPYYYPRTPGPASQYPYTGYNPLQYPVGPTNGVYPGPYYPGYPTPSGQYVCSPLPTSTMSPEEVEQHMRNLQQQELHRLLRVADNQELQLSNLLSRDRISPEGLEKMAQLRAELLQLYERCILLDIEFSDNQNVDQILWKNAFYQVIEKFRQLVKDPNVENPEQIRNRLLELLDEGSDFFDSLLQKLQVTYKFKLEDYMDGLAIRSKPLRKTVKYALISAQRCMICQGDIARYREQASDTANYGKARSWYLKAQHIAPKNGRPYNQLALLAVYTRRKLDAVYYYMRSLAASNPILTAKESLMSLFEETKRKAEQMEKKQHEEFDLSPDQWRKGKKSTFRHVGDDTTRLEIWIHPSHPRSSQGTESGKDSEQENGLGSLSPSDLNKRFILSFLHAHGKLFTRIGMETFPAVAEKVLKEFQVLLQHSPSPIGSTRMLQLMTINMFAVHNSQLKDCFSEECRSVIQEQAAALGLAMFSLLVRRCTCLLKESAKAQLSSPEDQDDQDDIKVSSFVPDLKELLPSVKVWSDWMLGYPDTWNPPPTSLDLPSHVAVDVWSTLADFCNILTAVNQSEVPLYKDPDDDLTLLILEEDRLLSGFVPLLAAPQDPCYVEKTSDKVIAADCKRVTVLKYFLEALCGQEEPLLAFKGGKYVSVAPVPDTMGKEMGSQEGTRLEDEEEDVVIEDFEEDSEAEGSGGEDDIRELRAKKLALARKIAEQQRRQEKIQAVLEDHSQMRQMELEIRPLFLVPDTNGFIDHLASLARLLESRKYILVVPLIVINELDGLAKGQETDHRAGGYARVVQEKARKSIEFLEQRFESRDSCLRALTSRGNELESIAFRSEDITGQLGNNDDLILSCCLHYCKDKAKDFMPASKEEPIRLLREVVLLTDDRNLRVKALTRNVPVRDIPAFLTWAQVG
inactive: erlotinib -0.038 | [1] 0.026 | [2] 0.012 | [3] 0.009 | [4] 0.021 | [5] 0 | [6] -0.092 | [7] -0.04 | [8] -0.005 | IRAK-1-4 Inhibitor I 0.026

SORBS3 (UniProt O60504)
Sequence of UniProt O60504 (O60504 whole entry, looked up): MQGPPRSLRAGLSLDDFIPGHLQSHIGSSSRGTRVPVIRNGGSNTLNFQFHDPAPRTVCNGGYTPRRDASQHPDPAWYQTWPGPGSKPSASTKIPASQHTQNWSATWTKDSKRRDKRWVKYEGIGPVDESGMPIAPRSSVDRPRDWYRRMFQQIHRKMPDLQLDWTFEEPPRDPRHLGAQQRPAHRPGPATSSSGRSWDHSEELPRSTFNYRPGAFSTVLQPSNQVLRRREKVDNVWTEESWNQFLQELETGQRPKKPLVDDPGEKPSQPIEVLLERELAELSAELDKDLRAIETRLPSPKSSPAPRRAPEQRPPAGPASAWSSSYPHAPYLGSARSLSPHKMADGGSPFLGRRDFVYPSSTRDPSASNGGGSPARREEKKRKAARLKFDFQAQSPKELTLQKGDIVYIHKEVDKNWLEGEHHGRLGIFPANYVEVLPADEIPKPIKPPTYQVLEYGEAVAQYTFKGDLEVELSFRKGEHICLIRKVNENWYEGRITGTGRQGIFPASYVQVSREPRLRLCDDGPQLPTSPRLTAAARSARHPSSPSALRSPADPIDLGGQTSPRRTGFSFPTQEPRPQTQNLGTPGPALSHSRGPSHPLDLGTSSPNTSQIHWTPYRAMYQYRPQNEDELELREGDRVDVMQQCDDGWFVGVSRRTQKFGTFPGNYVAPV
inactive: erlotinib -0.01 | [1] 0.028 | [2] 0.021 | [3] 0.018 | [4] -0.054 | [5] -0.092 | [6] 0.057 | [7] 0.09 | [8] 0.129 | IRAK-1-4 Inhibitor I 0.088

SHKBP1 (UniProt Q8TBC3)
inactive: erlotinib -0.005 | [1] -0.064 | [2] 0.058 | [3] 0.004 | [4] 0.011 | [5] 0.01 | [6] -0.018 | [7] 0.076 | [8] 0.189 | IRAK-1-4 Inhibitor I 0.022

SYK (UniProt P43405)
inactive: erlotinib -0.004 | [1] -0.007 | [2] 0.017 | [3] 0.039 | [4] -0.033 | [5] 0.021 | [7] -0.013 | [8] -0.038 | IRAK-1-4 Inhibitor I 0.053

SLC12A6 (UniProt Q9UHW9)
inactive: erlotinib -0.014 | [1] -0.073 | [2] -0.047 | [3] 0.013 | [4] -0.006 | [5] -0.028 | [6] -0.01 | [7] -0.024 | [8] 0.068 | IRAK-1-4 Inhibitor I -0.01

TARDBP (UniProt Q13148)
inactive: erlotinib -0.017 | [1] -0.092 | [2] 0.018 | [3] 0.004 | [4] 0.09 | [5] -0.133 | [6] -0.036 | [7] -0.065 | [8] 0.032 | IRAK-1-4 Inhibitor I 0.048

SLC7A5 (UniProt Q01650)
Sequence of UniProt Q01650 (Q01650 whole entry, looked up): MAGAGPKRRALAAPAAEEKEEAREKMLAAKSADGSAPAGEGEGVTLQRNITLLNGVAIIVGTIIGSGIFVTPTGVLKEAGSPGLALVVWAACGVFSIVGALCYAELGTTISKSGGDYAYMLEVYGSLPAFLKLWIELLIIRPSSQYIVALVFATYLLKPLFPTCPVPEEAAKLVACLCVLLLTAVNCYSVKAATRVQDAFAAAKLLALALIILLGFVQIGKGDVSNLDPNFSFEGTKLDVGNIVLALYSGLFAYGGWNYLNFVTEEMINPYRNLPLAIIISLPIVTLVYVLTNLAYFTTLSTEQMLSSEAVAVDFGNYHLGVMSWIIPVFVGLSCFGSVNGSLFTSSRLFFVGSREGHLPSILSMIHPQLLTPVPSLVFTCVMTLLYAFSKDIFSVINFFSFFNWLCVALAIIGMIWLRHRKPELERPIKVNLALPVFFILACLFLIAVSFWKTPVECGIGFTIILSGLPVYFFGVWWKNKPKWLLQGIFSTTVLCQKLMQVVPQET
inactive: erlotinib 0.001 | [1] -0.009 | [2] -0.029 | [3] -0.015 | [4] 0.02 | [5] 0.007 | [6] -0.008 | [7] 0.019 | [8] -0.006 | IRAK-1-4 Inhibitor I 0.021

SFN (UniProt P31947)
inactive: erlotinib 0.013 | [1] -0.239 | [2] -0.006 | [3] -0.053 | [4] -0.002 | [5] -0.004 | [6] 0.025 | [7] 0.012 | [8] -0.064 | IRAK-1-4 Inhibitor I -0.03
